HEK293 tox: cytotoxicity counter-screen for GLP-1 receptor inverse agonists; Potency, µM (highest dose often 38.3 µM), for the others: at the top dose activity change, negative = inhibition, most hits filed as inhibitors; 0.13% of 410,000 active; AID 624418; HEK293 cAMP-luciferase reporter cells, luminescence, 24 h;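 further: loss of luciferase light is scored as toxicity; on the % scale 0 is the no-effect control and ±100 the full control effect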
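To flag toxic compounds, the library was rerun on cells for 24 hr at 37 deg C and 5% CO2. Viability-linked luminescence was captured 12 min after adding luciferase detection reagent.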
GLP-1R inv ag: GLP-1 receptor (human) inverse agonism | P43220 | HEK293 GLP-1R CRE-luciferase, luminescence, 24 h; GLP-1R form is constitutively active | Potency, µM (titrated, usually from 38.3 µM), without a hit: top-dose activity change, negative = inhibition, hits mostly inhibitors | 1.6% of 410,000 active; further: on the % scale 0 is the no-effect control and ±100 the full control effect; nearly all actives have a fitted effect of over 55% in size
Target sequence (P43220 whole entry, looked up): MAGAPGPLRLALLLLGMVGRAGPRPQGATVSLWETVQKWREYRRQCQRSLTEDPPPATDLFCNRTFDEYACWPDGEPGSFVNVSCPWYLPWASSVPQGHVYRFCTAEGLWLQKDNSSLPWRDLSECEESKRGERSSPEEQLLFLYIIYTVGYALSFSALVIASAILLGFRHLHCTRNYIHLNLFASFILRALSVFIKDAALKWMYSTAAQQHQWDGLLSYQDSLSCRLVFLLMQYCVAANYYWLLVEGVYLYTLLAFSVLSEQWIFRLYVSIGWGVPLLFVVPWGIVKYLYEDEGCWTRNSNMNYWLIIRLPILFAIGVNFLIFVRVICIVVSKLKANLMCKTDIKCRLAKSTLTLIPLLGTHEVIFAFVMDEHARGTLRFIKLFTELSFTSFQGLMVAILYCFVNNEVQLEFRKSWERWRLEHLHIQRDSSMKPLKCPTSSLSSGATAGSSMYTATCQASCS
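Constitutively active GLP-1R drives a cAMP-responsive luciferase in stably transfected HEK293 cells; test compounds are added after overnight (12 h) attachment and left 24 hr, and signal loss in luminescence marks inhibition.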
GLP-1R agonist: activates the human GLP-1 receptor. HEK293 GLP-1R CRE-luciferase, luminescence, 4-6 h; cells express a hypersensitive GLP-1R form. Potency, µM (top dose mostly 45.6 µM), inactives show top-dose activation, hits mostly activators. 0.007% of 380,000 active; further: % of control where 0% means no effect
TrxR1 substrate: rat thioredoxin reductase 1 substrate activity; 0.01% of 390,000 active; purified TrxR1 substrate turnover, NADPH consumption readout; Potency, µM (doses to about 114 µM), for inactives: top-dose activity change, negative = substrate turnover; AID 588456; O89049; further: on the % scale 0 is the no-effect control and ±100 the full control effect; nearly all actives have a fitted effect of over 50% in size
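Rat TrxR1, dispensed at 90 nM, was prereduced with 400 uM NADPH (final) for 5 min at ~22 deg C, then incubated with compound 15 min before 400 uM selenite. A first-read NADPH fluorescence drop versus no-compound background flagged substrates.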
mIDH1 inhibitor: blocks human mutant IDH1 R132H enzyme | 0.093% of 390,000 active | AID 602179 | IDH1-R132H enzyme, NADPH consumption, diaphorase/resazurin fluorescence | O75874 | Potency, µM (highest dose often 76.6 µM), for inactives: top-dose activity change, negative = inhibition, most hits filed as inhibitors; further: on the % scale 0 is the no-effect control and ±100 the full control effect; nearly all actives have a fitted effect of over 65% in size
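IDH1-R132H (0.5 ug/mL dispensed) in pH 7.5 Tris buffer was preincubated 30 min with compound, then given a substrate mix of 0.016 mM NADPH and 2 mM alpha-KG for 80 min at room temperature; remaining NADPH was read by diaphorase/resazurin fluorescence.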
rTrxR1 inhibitor: blocks rat thioredoxin reductase 1; Potency, µM (doses to about 114 µM), inactives show at the top dose activity change, negative = inhibition, most hits filed as inhibitors; O89049; recombinant rTrxR1, NADPH fluorescence consumption, selenite substrate; 1% of 390,000 active; further: on the % scale 0 is the no-effect control and ±100 the full control effect; nearly all actives have a fitted effect of over 65% in size
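Rat TrxR1 (90 nM in the dispensed reagent) was pre-reduced with 400 uM NADPH for 5 min at room temperature, then incubated with compound for 15 min. After 400 uM selenite was added, NADPH fluorescence (Ex 340/Em 450 nm) was followed for 8 min.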
Active calls of the source: *; [ ] = remark or other dose. Hits are enriched below; roughly 2.7% of the tested compounds scored in any of these assays. The call rests on the fitted dose curve; in most records, active means well fitted curve in the direction sought with a large enough effect; inconclusive means small, poorly fitted or top-dose-only effect, or another doubt; inactive means no such curve, though single readings can be large; an effect the other way counts as inactive or inconclusive. Potency means the concentration at half of the fitted maximal effect.

How did c1ccc(-c2ccc(-c3csc4ncnc(Sc5nnnn5-c5ccccc5)c34)cc2)cc1 do in these assays?
TrxR1 substrate: -3%[0.0914 µM]; rTrxR1 inhibitor: -14%

What do the screens show for `O=C(CN1CCCCC1)NC(=O)NC1CCCC1`?
HEK293 tox: 10%; GLP-1R inv ag: 39%; GLP-1R agonist: 8%; TrxR1 substrate: 8%[57.1 µM]; mIDH1 inhibitor: 6%; rTrxR1 inhibitor: 17%[57.1 µM]

What do the screens show for `Cc1noc(/C=C/c2ccco2)c1S(=O)(=O)N1CCC(C(=O)N2CCc3ccccc3C2)CC1`?
HEK293 tox: -3%; GLP-1R inv ag: 0%; GLP-1R agonist: 1%; TrxR1 substrate: -8%; mIDH1 inhibitor: -3%; rTrxR1 inhibitor: 50µM*

What do the screens show for `O=C(Cn1cc(SCc2ccccc2Cl)c2ccccc21)N1CCCCCC1`?
HEK293 tox: -4%; GLP-1R inv ag: inconclusive; TrxR1 substrate: -2%; mIDH1 inhibitor: -13%; rTrxR1 inhibitor: 28%

How did Cc1cccc(NC(=S)NC(=O)Cc2ccccc2)c1C do in these assays?
HEK293 tox: inconclusive; GLP-1R inv ag: inconclusive; GLP-1R agonist: -3%; TrxR1 substrate: -14%; mIDH1 inhibitor: 0%; rTrxR1 inhibitor: 56µM*

What do the screens show for `Cc1cccc(Cc2c(C)nc3nc(SCC(=O)NC4CCCCC4)nn3c2C)c1`?
HEK293 tox: -1%; GLP-1R inv ag: 11%; GLP-1R agonist: 0%; TrxR1 substrate: 5%[2.29 µM]; mIDH1 inhibitor: 1%; rTrxR1 inhibitor: 10%[2.29 µM]

How did CCN(CC)c1nc(-c2ccccn2)nc(-c2ccccc2)c1C#N do in these assays?
HEK293 tox: inconclusive; GLP-1R inv ag: 13µM*; GLP-1R agonist: 17%; TrxR1 substrate: -5%[57.1 µM]; mIDH1 inhibitor: 0%; rTrxR1 inhibitor: -2%[57.1 µM]

Results for NC(N)=NS(=O)(=O)c1ccc(NC(=S)NC(=O)c2ccccc2)cc1 ?
HEK293 tox: 5%; GLP-1R inv ag: 7%; GLP-1R agonist: 0%; TrxR1 substrate: -11%; mIDH1 inhibitor: 1%; rTrxR1 inhibitor: 50µM*

How did CCN(CC)CC(O)COC(c1ccccc1)c1ccccc1 (configuration not stated) do in these assays?
HEK293 tox: 11%; GLP-1R inv ag: -37%; GLP-1R agonist: -4%; TrxR1 substrate: 0%; mIDH1 inhibitor: 0%; rTrxR1 inhibitor: 2%

What do the screens show for `CCC(c1nnnn1CCc1ccccc1)N(Cc1ccco1)Cc1cc2c(C)ccc(C)c2[nH]c1=O` (configuration not stated)?
HEK293 tox: -25%; GLP-1R inv ag: 11µM*; GLP-1R agonist: 1%; TrxR1 substrate: -6%; mIDH1 inhibitor: 3%; rTrxR1 inhibitor: -3%

Results for CC1(C(=O)Nc2ccccc2Cc2ccccc2)CCN1CCc1ccccc1 (configuration not stated) ?
HEK293 tox: 6%; GLP-1R inv ag: 13µM*; GLP-1R agonist: -3%

Results for O=c1c2ccccc2nc2n1CCCS2 ?
HEK293 tox: 2%; GLP-1R inv ag: 2%; GLP-1R agonist: 4%; TrxR1 substrate: 14%; mIDH1 inhibitor: 2%; rTrxR1 inhibitor: 30%

Results for S=C1SCN(Cc2cccnc2)CN1Cc1cccnc1 ?
HEK293 tox: inconclusive; GLP-1R inv ag: 3.2µM*; GLP-1R agonist: -2%; TrxR1 substrate: 4%[57.1 µM]; mIDH1 inhibitor: 6%; rTrxR1 inhibitor: 0%[57.1 µM]

How did C(=C\c1c[nH]c2ccccc12)/c1ccc2ccccc2n1 do in these assays?
TrxR1 substrate: 6%; rTrxR1 inhibitor: -12%

What do the screens show for `COc1ccc(C(=O)NC2CC2)cc1OC1CCN(Cc2ccc(F)cc2Cl)CC1`?
HEK293 tox: inconclusive; GLP-1R inv ag: 10µM*; GLP-1R agonist: -5%; TrxR1 substrate: -10%; mIDH1 inhibitor: -3%; rTrxR1 inhibitor: -4%

Results for Clc1ccc(-c2nnc(CSc3nnc(-c4cccs4)n3Cc3ccccc3)o2)cc1 ?
HEK293 tox: -19%; GLP-1R inv ag: 10µM*; GLP-1R agonist: -8%; TrxR1 substrate: -6%; mIDH1 inhibitor: -2%; rTrxR1 inhibitor: 27%

How did Cn1c(=O)[nH]c(=O)c2c1nc(N/N=C/C(Br)=C/c1ccccc1)n2CCO do in these assays?
HEK293 tox: -25%; GLP-1R inv ag: 82%; GLP-1R agonist: 13%; TrxR1 substrate: -5%; mIDH1 inhibitor: 12%; rTrxR1 inhibitor: 3.5µM*

Results for COc1cc(NC(=O)CCN2CCN(C/C=C/c3ccccc3)CC2)cc(OC)c1 ?
HEK293 tox: -19%; GLP-1R inv ag: 10µM*; GLP-1R agonist: 14%; TrxR1 substrate: -22%; mIDH1 inhibitor: -9%; rTrxR1 inhibitor: -31%

What do the screens show for `N#CCCN1CCN(Cc2cc(-c3ccccc3)ccc2O)CC1`?
HEK293 tox: -14%; GLP-1R inv ag: 0%; GLP-1R agonist: -9%; TrxR1 substrate: 12%; mIDH1 inhibitor: 6%; rTrxR1 inhibitor: 30%

Results for C=C[C@@]1(C)C[C@H](OC(=O)CSC(C)(C)CNC(=O)[C@@H](N)C(C)C)[C@@]2(C)C(C)CC[C@@]3(CCC(=O)[C@@H]32)[C@H](C)[C@H]1O (some centres not stated) ?
GLP-1R agonist: 0%; TrxR1 substrate: 10%[0.0914 µM]; rTrxR1 inhibitor: 2%

Results for CN(C)S(=O)(=O)c1cccc(NC(=S)NC23CC4CC(CC(C4)C2)C3)c1 ?
HEK293 tox: -30%; GLP-1R inv ag: 7.9µM*; GLP-1R agonist: 19%; TrxR1 substrate: -5%; mIDH1 inhibitor: -10%; rTrxR1 inhibitor: -8%

Results for Oc1ccc2ccccc2c1CNc1ccc(Br)cc1 ?
HEK293 tox: -12%; GLP-1R inv ag: inconclusive; GLP-1R agonist: -5%; TrxR1 substrate: 1%; mIDH1 inhibitor: 13%; rTrxR1 inhibitor: 28µM*

Results for Cc1cccc(CSC(Nc2ccc(F)cc2)=C(C#N)C#N)c1 ?
HEK293 tox: inconclusive; GLP-1R inv ag: inconclusive; GLP-1R agonist: -5%; TrxR1 substrate: -14%; mIDH1 inhibitor: 2%; rTrxR1 inhibitor: -4%

Results for COc1ccc(-c2noc(CSCC(=O)Nc3cc(OC)c(OC)c(OC)c3)n2)cc1OC ?
HEK293 tox: -9%; GLP-1R inv ag: 6%; TrxR1 substrate: -10%; mIDH1 inhibitor: -12%; rTrxR1 inhibitor: 3%

How did Cc1ccc(-c2nnc3ccccc3c2C(=O)Nc2cccc(Cl)c2)cc1 do in these assays?
HEK293 tox: 17%; GLP-1R inv ag: 17%; TrxR1 substrate: 1%[57.1 µM]; mIDH1 inhibitor: -3%; rTrxR1 inhibitor: 14%[57.1 µM]

How did C=CCNC(=O)c1ccc(-c2ccc([N+](=O)[O-])cc2)o1 do in these assays?
HEK293 tox: 14%; GLP-1R inv ag: 8%; GLP-1R agonist: 7%; TrxR1 substrate: -10%[57.1 µM]; mIDH1 inhibitor: 4%; rTrxR1 inhibitor: 10µM*

Screening results as filed in PubChem BioAssay.
